Screening data deposited in PubChem BioAssay by several laboratories.
A selection: hits, their analogues and other compounds. The true share with any hit is near 3%.
MITF TRPM1 inh = inhibitors of MITF-driven TRPM1 promoter in melanoma cells; 330,000 tested, 0.83% active; inhibition, % at 12.5 µM; SK-MEL-5 TRPM1 promoter luciferase, 24 h;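 active = mean inhibition across replicates of 60% or more, whatever share of single replicates reaches that level; inconclusive = some that reach 60%, reason not given; inactive = mean inhibition across replicates below 60%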
HIF-2a inh = HIF-2a inhibition; inhibition, % at 18.8 µM; 360,000 tested, 0.72% active; 786-0 RCC cells HIF-2a reporter, luciferase luminescence, overnight;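 active = inhibition of the luminescence signal of 40% or more relative to plate controls, in a single-dose primary screen at 18.75 µM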
KKLEB cytotox = counter-screen for CF NF-kB inhibitors: cytotoxicity | KKLEB CF airway cells viability, ATPlite luminescence, overnight; stronger effect = lower value; cells stimulated with P. aeruginosa culture filtrate | activity change (cytotoxicity), % at 5 µM | 360,000 tested, 0.36% active;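 active = corrected activity change at or below -50% at 5 µM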
CF NFkB block = blocks PAF-induced NF-kB reporter in cystic fibrosis cells | KKLEB NF-kB-GFP reporter, GFP fluorescence overnight | inhibition, % at 5 µM | 360,000 tested, 0.86% active;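 active = at least 50% inhibition at 5 µM, scaled per plate between neutral and stimulator controls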;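 also: PAF is a Pseudomonas aeruginosa culture filtrate used as stimulus; plate controls were PAF-stimulated DMSO wells for no effect and unstimulated DMSO wells for full effect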
Peg3 promoter = reduces Peg3 promoter-driven luciferase expression in HeLa; HeLa PEG-Prom luciferase reporter, luminescence, overnight; inhibition, % at 20 µM; 360,000 tested, 1.7% active; AID 588405;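 active = inhibition of at least 50% at 20 µM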
ABHD5-PLIN5 inh = ABHD5-PLIN5 protein interaction inhibition; Q00G26+Q8WTS1; AID 602281; 360,000 tested, 0.78% active; inhibition, % at 4 µM; Split G. princeps luciferase complementation, luminescence, 4 h;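 active = inhibition above the mean inhibition across every tested compound plus 3 SD, cut at about 22% in these data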;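 also: 0% = DMSO only wells and the 100% control is not disclosed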
Target sequence (Q00G26 whole entry, looked up): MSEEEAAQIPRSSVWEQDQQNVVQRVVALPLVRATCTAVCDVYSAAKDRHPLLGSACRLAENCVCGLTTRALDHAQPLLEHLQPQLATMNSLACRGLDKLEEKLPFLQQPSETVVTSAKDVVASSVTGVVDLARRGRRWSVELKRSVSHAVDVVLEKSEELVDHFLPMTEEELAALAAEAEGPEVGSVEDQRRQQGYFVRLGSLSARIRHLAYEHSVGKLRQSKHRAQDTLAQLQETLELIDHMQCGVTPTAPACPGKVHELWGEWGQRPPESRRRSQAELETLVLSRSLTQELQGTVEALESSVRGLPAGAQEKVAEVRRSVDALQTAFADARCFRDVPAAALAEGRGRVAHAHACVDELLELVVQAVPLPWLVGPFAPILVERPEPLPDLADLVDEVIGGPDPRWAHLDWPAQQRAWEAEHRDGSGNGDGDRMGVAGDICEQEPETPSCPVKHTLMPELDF
Target sequence (Q8WTS1 whole entry, looked up): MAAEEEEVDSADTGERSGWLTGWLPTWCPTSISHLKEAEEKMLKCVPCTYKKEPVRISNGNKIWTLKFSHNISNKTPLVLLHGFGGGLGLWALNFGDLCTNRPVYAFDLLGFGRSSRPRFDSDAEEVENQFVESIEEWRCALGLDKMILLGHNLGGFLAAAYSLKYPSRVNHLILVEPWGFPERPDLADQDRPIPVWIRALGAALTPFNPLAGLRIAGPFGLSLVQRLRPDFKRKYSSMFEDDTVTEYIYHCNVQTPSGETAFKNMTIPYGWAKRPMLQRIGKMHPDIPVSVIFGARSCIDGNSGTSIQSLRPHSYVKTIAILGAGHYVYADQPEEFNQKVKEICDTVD
Numbers without * were called inactive; ? = inconclusive; . = no result given.

SMILES	MITF TRPM1 inh	HIF-2a inh	KKLEB cytotox	CF NFkB block	Peg3 promoter	ABHD5-PLIN5 inh
CCOC(=O)C1=C(C)c2ccccc2N(C(=O)OC)C1(C)C(=O)OCC (stereo unspecified)	11	7	12	7	0	30*
CCOc1ccc(N(C)Cc2cc(=O)oc3ccc(OCC)cc23)cc1	1	17	0	11	12	-2
CCOc1cc(/C=C2/C(=O)ON=C2C)ccc1OCc1ccc(F)cc1	?	-1	8	-13	65*	4
Cc1ccc(/C=C2\SC(=S)N(CCCC(=O)Nc3ccccc3C(=O)O)C2=O)cc1	21	87*	13	0	47	-5
CCC(C)c1c(O)nc(SCC(=O)N2CCCCCC2)[nH]c1=O (stereo unspecified)	-17	9	3	-6	8	2
C[C@@H](CN1CCC[C@H]1CN1C(N)=NC[C@@H]1Cc1ccccc1)N1C[C@@H](Cc2ccccc2)N(CCc2ccc(Cl)c(Cl)c2)C1=N	-3	7	-2	-6	-9	41*
CCN1CCN(c2ccc(NC(=O)CCc3c(C)nc4c(-c5ccccc5)c(C)nn4c3C)cc2)CC1	16	23	-27	-6	70*	4
N=c1c(C(=O)NCc2ccccc2)cc2c(=O)n3ccccc3nc2n1Cc1ccco1	19	7	-7	2	13	26*
COc1ccc(C(CCNCc2ccccc2)c2ccc(F)cc2)cc1 (stereo unspecified)	10	1	-8	-4	37	8
CCc1nc2c(OCCC3CCCCC3)cccn2c1N(C=O)Cc1ccccc1	.	12	-24	39	66*	8
O=C(COc1coc(CN2CCc3ccccc32)cc1=O)Nc1cccc(F)c1	4	6	-56*	64*	14	-2
Cc1ccc(SCC2=NN(c3nc(C)cc(C)n3)C(=O)C2)cc1	0	17	1	-15	6	2
Cc1ccc(/C=C2\Oc3c(ccc(O)c3CN3CCN(CCO)CC3)C2=O)cc1	-12	7	14	-5	-7	23*
COC(=O)[C@]12CCCCC=C1N(Cc1cccc3ccccc13)C(=O)[C@H](CC(=O)NCC13CC4CC(CC(C4)C1)C3)C2	.	3	.	.	.	5
CC1(CC(=O)N/N=C/c2cc3c(cc2Br)OCO3)OCCO1	-11	-7	15	-16	-22	0
CC(=O)c1cccc(-c2ccnc3c2CC(C(=O)Nc2ccccc2)O3)c1 (stereo unspecified)	.	-11	1	-25	10	-4
Fc1ccc2[nH]c3c(c2c1)CN(C(=S)NCc1ccccc1)CC3	4	17	-5	-11	3	2
O=C1CCCC2=C1C(c1ccccc1)C1C(=O)c3ccccc3C1=N2 (stereo unspecified)	-1	22	1	-12	34	9
Cc1ccc(C(=O)NCC(=O)OC(C)C(=O)NC2CCCc3ccccc32)cc1 (stereo unspecified)	-2	2	11	-16	14	-8
N#CNC(=Nc1cccc(F)c1)SCc1ccccc1F	11	-14	10	22	74*	2
c1ccc(-c2ccc(OCCCNC3CCCC3)cc2)cc1	-13	6	-10	5	74*	3
O=C1c2ccc(Br)cc2C(=O)N1c1ccc(Cc2ccncc2)cc1	8	-9	7	-20	-13	6
Cn1nccc1C(=O)N/N=C/c1c(O)ccc2ccccc12	72*	-75	-7	-30	25	4
COc1ccccc1-n1cc([C@@H]2C[C@H]3CN(c4ccccc4)C(=O)[C@]34CCCN24)cn1	46	-54	-56*	86*	98*	1
CCN(CC)CCCNc1ccc2ncn3c4ccc(O)cc4c(=O)c1c23	52	34	-11	-24	23	-52
SMILES	MITF TRPM1 inh	HIF-2a inh	KKLEB cytotox	CF NFkB block	Peg3 promoter	ABHD5-PLIN5 inh
O=[N+]([O-])c1cc([N+](=O)[O-])c2cccnc2c1Oc1ccccc1O	41	6	-11	16	51*	2
CCOc1ccc2nc(N(CCN(C)C)C(=O)c3cc4ccccc4cc3OC)sc2c1	-10	-16	7	-12	-8	13
O=C1/C(=C\c2cc(Br)cc(Br)c2O)SC(=S)N1Cc1ccccc1	1	2	-45	26	73*	-3
CCN(CC)CCNC(=O)c1ccc(NC(=O)Cc2ccc(OC)c(S(=O)(=O)N3CCOCC3)c2)cc1	1	0	18	-9	-16	4
O=C1CC(=C(c2ccccc2)c2ccccc2)C(=O)N1CCCCN1CCN(c2cccc(Cl)c2)CC1	10	28	4	7	50*	14
O=C(CN1C(=O)S/C(=C\c2ccc(-c3cc(C(=O)O)ccc3Cl)o2)C1=O)Nc1ccc2c(c1)OCO2	-5	18	4	7	-8	-1
CCOC(=O)N/N=C\c1ccc([N+](=O)[O-])s1	29	-21	-10	-2	-148	-10
Cc1cc(N2CCN(C)CC2)nc2ccc(NC(=S)N3CCN(c4cccc(Cl)c4)CC3)cc12	15	12	0	-5	-12	10
Cc1ccc(Cn2c(=N)n(CC(=O)c3ccc([N+](=O)[O-])cc3)c3ccccc32)cc1	98*	8	-61*	36	102*	-3
NC(Cc1ccc(C(F)(F)F)cc1)c1csc(Nc2nccc(C(F)(F)F)n2)n1 (stereo unspecified)	.	15	-10	-4	92*	-2
CCSc1ncc(Cl)c(C(=O)Nc2ccc(S(=O)(=O)Nc3ncccn3)cc2)n1	7	13	1	9	6	1
CCc1ccc(C(C)NC(=O)/C=C/c2ccc(Br)cc2)cc1 (stereo unspecified)	0	-39	1	11	0	-3
O=C(C[C@H]1C/C=C\CC[C@H](Cc2ccc(F)cc2)C(=O)OCCNC1=O)NCCO	0	6	1	-7	-5	-9
COc1ccc(CCC(=O)NC2CCC(C)CC2)cc1 (stereo unspecified)	3	-13	-3	18	-5	0
Cc1cc(C)c(CN2CCN(Cc3ccc(C)o3)C(CCO)C2)c(-n2cccn2)c1 (stereo unspecified)	7	26	-1	-25	20	3
C#CCOCCOCCOCCNc1nc(N2CCN(C(=O)CCCCCCCCCCNC(=O)[C@@H](CCSC)n3cc(CCO)nn3)CC2)nc(N2CCN(C(=O)CCCCCCCCCCNC(=O)[C@H](CCCN=C(N)N)n3cc(C[C@@H](C)CC)nn3)CC2)n1	69*	-9	4	10	7	64*
O=S(=O)(Nc1cccc2ccccc12)c1cccs1	12	-13	-16	-23	0	2
